# The source made the active and inactive calls. How the source made its calls: active means hit-call score of the fitted dose curve at least 0.9, where 1 is the maximum; inactive means score below 0.9.
# Assay: ATG_PBREM_CIS: Attagene CIS-FACTORIAL HepG2 Assay for human Phenobarbital-responsive Enhancer Module (PBREM) (AID 2282955)
# Conditions: HepG2 PBREM cis-reporter, Attagene multiplexed transcription; actives raise or lower the signal
# Description: ATG_CIS is a cell-based, multiplexed-readout assay that uses HepG2, a human liver cell line, with measurements taken at 24 hours after chemical dosing in a 24-well plate.ATG_PBREM_CIS is one of 52 assay component(s) measured or calculated from the ATG_CIS assay. It is designed to make measurements of mRNA induction, a form of inducible reporter, as detected with fluorescence intensity signals by Reverse transcription polymerase chain reaction (RT-PCR) and Capillary electrophoresis technology.Data from the assay component ATG_PBREM_CIS was analyzed into 1 assay endpoint. This assay endpoint, ATG_PBREM_CIS, was analyzed with bidirectional fitting relative to DMSO as the negative control and baseline of activity. Using a type of inducible reporter, measures of mRNA for gain or loss-of-signal activity can be used to understand the reporter gene at the transcription factor-level as they relate to the gene NR1I3. Furthermore, this assay endpoint can be referred to as a primary readout, because this assay has produced multiple assay endpoints where this one serves a reporter gene function. To generalize the intended target to other relatable targets, this assay endpoint is annotated to the nuclear receptor intended target family, where the subfamily is non-steroidal.
# Human liver HepG2 cells are transiently transfected with multiple reporter transcription units (MRTUs) in 6-well plates using FuGene 6 reagent (Roche; 3 ml FuGene/1 mg DNA). The MRTU constructs are regulated by a cis-regulating element (promoter). […] A major difference between the CIS and TRANS system is that in CIS activities of endogenous TFs are measured, whereas the TRANS assay evaluates changes in activities of exogenous, chimeric NR-Gal4 proteins. […] At the end of 24 hour incubation, total RNA was isolated using TriZol reagent (Invitrogen). The isolated RNA is then reverse-transcribed using oligo(dT) primer and Mo-MLV reverse transcriptase (Invitrogen) with DNAse I (Ambion) treatment for 30 min. The one-tenth of the produced cDNA was amplified by PCR using Taq DNA polymerase (Invitrogen) and two reporter sequence-specific primers. The PCR products were fluorescently labeled by primer extension with 6-arboxyfluorescein (6-FAM) 5'-labeled reporter sequence-specific primer (2 min at 95 C, 20 s at 68 C and 10 min at 72 C) and these products were digested with 5U of HpaI (New England Biolabs) for 2h at 37 C. The fragments were purified using Qiaquick PCR columns (Qiagen), analyzed on an ABI 3130xL genetic analyzer (Applied Biosystems) with peak positions identified by using a set of X-rhodamine (ROX)-labeled MapMarker1000 molecular weight standards (BioVentures). The raw capillary electrophoresis data was processed using Attagraph software (Attagene).
SMILES,outcome,AC50
CCc1ccc(O)c(OC)c1,inactive,–
Nc1c(Cl)cc(Cl)cc1[N+](=O)[O-],inactive,–
CN1C(=O)c2ccccc2C1=O,inactive,–
N[C@@H](Cc1cc(I)c(Oc2cc(I)c(O)c(I)c2)c(I)c1)C(=O)O,–,11.2 µM (active)
O=C1OC2(c3ccccc31)c1ccc(O)c(Br)c1Oc1c2ccc(O)c1Br,–,35.3 µM (active)
CC(C)=CCCC(C)CC(=O)O (stereo not given),inactive,–
COC(CC(C)CCCC(C)(C)O)OC (stereo not given),inactive,–
COc1cc(C(C)C)ccc1C,inactive,–
CC(=O)CC(=O)Nc1ccc(C)cc1C,inactive,–
CCOc1ccc(NC(=O)CC(C)=O)cc1,inactive,–
CCCC(O)C(O)CO (stereo not given),inactive,–
CC(C)C(OC(=O)c1ccccc1)C(C)(C)COC(=O)c1ccccc1 (stereo not given),inactive,–
Cc1ncc([N+](=O)[O-])n1CCO,inactive,–
CC(=O)O[C@H]1C[C@@H]2CC[C@@]1(C)C2(C)C,inactive,–
CCCCCCC(O)CCCCCCCCCCC(=O)O (stereo not given),inactive,–
C=CCCCCCCCCCC,inactive,–
CCCCC(CC)(CO)CO,inactive,–
C#CC(C)N(C)C(=O)Nc1ccc(Cl)cc1 (stereo not given),inactive,–
C=CC(C)(O)CCC=C(C)C (stereo not given),inactive,–
C=Cc1ccc(C(C)(C)C)cc1,inactive,–

SMILES,outcome,AC50
O=C(c1ccccc1)C(O)c1ccccc1 (stereo not given),inactive,–
CC1CC(O)CC(C)(C)C1 (stereo not given),inactive,–
CCCCC(CC)COC(C)=O (stereo not given),inactive,–
CCCCOC(=O)CCCCCCCC(=O)OCCCC,inactive,–
O=C(O)CCCCCCCCC(=O)O,inactive,–
OCc1cccc(Oc2ccccc2)c1,inactive,–
COCCc1ccc(OCC(O)CNC(C)C)cc1 (stereo not given),inactive,–
CSCCC=O,inactive,–
CC(=O)O[C@@H]1CC2CCC1(C)C2(C)C (stereo not given in full),inactive,–
C=C1C[C@]23C[C@@]1(O)CC[C@H]2[C@@]12C=C[C@H](O)[C@@](C)(C(=O)O1)[C@H]2[C@@H]3C(=O)O,inactive,–
Cc1ccc2c(c1)C(=O)OC2=O,inactive,–
O=Cc1ccccc1S(=O)(=O)O,inactive,–
O=C1OC(=O)c2c(Br)c(Br)c(Br)c(Br)c21,inactive,–
O=C(O)c1cc(C(=O)O)cc([N+](=O)[O-])c1,inactive,–
CSc1c(Cl)c(Cl)c(Cl)c(Cl)c1Cl,inactive,–
N#Cc1cscn1,inactive,–
COCCOC(=O)c1ccccc1C(=O)OCCOC,inactive,–
CC=Cc1ccc(OCC)c(O)c1,inactive,–
BrCc1cccc(Oc2ccccc2)c1,inactive,–
CCCCCCCCCCCCCCCC(=O)OC/C=C(C)/C=C/C=C(C)/C=C/C1=C(C)CCCC1(C)C,inactive,–

# — PubChem BioAssay (EPA / NIEHS)
